How the values were obtained:
Assay in all cases: DAPPL (digital affinity profiling via proximity ligation, sequencing); 10 mM Tris-HCl pH 7.5, 50 mM NaCl, 1 mM DTT, 4% glycerol, room temperature, 30 min; GST-TFs on glutathione beads, 16-mer random dsDNA library, 0.1% formaldehyde crosslink after washing; high values mean tight binding
Conditions in all cases: protein: recombinant; tags: N-terminal GST; dsDNA, one strand shown
[1] = biological target: T1, ELK1 (Homo sapiens, UniProt P19419 1-428)
T1 sequence: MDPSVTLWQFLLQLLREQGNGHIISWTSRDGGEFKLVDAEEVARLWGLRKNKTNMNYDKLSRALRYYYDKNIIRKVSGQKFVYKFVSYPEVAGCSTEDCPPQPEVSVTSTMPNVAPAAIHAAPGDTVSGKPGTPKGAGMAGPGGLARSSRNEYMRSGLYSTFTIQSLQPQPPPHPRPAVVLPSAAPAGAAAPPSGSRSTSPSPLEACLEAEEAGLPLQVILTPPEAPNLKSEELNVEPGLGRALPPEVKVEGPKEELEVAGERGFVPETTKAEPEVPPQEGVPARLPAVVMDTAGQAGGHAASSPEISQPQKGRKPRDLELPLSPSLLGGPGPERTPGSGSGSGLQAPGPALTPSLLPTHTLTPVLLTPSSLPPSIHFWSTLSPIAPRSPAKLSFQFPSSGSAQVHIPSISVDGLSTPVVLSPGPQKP
Procedure, shortened: (§1)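 Beads coated with glutathione captured GST-fused human transcription factors that had been expressed in yeast, and the factors were then given DNA barcodes and pooled with a tag-only sample. The pools were incubated with 200 nmole of a random double-stranded 16-mer DNA library in Tris/NaCl/DTT/glycerol buffer for 30 min at room temperature, washed, crosslinked with 0.1% formaldehyde and proximity-ligated with BsaI/T4 ligase at 37 °C for 1 h. PCR amplification and Illumina NextSeq500 sequencing came last. Binding signal is each hexamer's read frequency for a factor divided by its frequency for the tag-only sample.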

[2] = biological target: T2, ERG (Homo sapiens, UniProt P11308 1-479)
T2 sequence: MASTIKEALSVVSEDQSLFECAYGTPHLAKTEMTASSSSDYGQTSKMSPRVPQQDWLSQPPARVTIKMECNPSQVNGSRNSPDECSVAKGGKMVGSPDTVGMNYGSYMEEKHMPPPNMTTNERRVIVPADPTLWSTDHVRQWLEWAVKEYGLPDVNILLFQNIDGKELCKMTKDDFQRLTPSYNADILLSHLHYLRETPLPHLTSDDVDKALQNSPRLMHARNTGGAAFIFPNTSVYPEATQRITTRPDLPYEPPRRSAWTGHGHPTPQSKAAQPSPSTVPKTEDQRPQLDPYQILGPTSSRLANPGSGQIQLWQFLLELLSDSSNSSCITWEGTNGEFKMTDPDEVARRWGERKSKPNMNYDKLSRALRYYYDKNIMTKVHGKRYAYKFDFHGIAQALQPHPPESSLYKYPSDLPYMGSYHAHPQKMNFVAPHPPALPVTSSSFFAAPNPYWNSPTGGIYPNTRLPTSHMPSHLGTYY
Procedure, shortened: as §1

[3] = biological target: T3, EHF (Homo sapiens, UniProt Q9NZC4 1-300)
T3 sequence: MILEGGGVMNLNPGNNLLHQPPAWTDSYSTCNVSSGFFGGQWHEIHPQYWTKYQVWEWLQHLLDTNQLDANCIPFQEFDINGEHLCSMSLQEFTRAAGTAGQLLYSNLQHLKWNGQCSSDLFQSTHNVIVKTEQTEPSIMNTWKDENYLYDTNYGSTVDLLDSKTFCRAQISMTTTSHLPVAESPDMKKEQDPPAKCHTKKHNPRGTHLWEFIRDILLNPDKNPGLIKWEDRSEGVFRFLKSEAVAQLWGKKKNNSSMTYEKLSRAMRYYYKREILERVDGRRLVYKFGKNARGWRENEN
Procedure, shortened: as §1

[4] = biological target: SPIB (Homo sapiens, UniProt Q01892 1-262)
Procedure, shortened: as §1

[5] = biological target: ETV5 (Homo sapiens, UniProt P41161 1-510)
Procedure, shortened: as §1

[6] = biological target: T4, SPIC (Homo sapiens, UniProt Q8N5J4 1-248)
T4 sequence: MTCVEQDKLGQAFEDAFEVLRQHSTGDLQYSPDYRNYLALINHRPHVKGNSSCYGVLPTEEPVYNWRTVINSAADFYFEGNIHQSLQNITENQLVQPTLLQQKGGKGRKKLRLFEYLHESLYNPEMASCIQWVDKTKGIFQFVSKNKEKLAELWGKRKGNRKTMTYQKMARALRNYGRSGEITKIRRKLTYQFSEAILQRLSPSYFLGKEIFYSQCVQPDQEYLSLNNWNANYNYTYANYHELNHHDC
Procedure, shortened: as §1

[7] = biological target: ELF4 (Homo sapiens, UniProt Q99607 1-663)
Procedure, shortened: as §1

[8] = biological target: T5, ELK4 (Homo sapiens, UniProt P28324-2 1-405)
T5 sequence: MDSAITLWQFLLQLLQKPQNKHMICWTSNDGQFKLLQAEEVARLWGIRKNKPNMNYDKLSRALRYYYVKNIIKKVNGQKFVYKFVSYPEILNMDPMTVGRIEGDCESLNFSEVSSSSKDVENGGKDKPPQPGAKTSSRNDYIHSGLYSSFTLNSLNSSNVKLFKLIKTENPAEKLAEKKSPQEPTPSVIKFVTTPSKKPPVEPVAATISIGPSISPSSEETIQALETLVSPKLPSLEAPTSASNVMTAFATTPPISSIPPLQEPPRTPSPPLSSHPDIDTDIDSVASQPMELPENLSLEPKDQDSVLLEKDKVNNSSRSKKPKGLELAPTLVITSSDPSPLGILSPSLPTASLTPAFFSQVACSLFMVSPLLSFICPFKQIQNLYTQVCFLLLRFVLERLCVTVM
Procedure, shortened: as §1

[9] = biological target: T6, ELF3 (Homo sapiens, UniProt P78545 1-371)
T6 sequence: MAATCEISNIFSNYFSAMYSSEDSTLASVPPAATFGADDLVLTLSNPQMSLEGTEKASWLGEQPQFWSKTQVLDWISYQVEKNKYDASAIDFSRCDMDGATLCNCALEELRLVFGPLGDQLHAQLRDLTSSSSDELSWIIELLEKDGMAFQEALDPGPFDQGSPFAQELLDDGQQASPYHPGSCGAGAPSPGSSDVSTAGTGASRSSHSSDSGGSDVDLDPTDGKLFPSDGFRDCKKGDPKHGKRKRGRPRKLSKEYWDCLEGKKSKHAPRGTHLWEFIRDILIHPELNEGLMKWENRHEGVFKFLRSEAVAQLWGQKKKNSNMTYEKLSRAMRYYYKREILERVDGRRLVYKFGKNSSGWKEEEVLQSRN
Procedure, shortened: as §1

[10] = biological target: T7, ERF (Homo sapiens, UniProt P50548 1-548)
T7 sequence: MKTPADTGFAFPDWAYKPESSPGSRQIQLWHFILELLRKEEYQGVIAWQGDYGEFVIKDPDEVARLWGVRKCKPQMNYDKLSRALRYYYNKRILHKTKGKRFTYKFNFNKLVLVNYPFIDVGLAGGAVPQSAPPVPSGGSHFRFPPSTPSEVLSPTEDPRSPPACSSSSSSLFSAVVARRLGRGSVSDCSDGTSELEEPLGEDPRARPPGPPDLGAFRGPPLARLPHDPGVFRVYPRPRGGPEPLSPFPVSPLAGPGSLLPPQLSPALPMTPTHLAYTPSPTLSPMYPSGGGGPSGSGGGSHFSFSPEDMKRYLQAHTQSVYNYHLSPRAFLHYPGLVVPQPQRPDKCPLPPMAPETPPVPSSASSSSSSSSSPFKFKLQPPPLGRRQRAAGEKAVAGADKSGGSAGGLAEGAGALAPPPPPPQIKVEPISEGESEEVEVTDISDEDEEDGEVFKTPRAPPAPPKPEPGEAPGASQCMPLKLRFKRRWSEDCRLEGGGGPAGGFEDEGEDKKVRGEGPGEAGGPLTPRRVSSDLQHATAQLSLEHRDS
Procedure, shortened: as §1

[11] = biological target: T8, ETV3L (Homo sapiens, UniProt Q6ZN32 1-361)
T8 sequence: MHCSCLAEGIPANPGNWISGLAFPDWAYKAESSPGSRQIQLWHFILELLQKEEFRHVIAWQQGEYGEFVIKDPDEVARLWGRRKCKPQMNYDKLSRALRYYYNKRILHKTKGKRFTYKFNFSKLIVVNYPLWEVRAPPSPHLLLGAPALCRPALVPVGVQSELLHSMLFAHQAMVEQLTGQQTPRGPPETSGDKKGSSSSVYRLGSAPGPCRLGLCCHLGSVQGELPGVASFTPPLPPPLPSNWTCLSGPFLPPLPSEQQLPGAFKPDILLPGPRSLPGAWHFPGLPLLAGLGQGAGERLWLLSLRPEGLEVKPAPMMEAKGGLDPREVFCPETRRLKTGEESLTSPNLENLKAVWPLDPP
Procedure, shortened: as §1

[12] = biological target: T9, ETS2 (Homo sapiens, UniProt P15036 1-469)
T9 sequence: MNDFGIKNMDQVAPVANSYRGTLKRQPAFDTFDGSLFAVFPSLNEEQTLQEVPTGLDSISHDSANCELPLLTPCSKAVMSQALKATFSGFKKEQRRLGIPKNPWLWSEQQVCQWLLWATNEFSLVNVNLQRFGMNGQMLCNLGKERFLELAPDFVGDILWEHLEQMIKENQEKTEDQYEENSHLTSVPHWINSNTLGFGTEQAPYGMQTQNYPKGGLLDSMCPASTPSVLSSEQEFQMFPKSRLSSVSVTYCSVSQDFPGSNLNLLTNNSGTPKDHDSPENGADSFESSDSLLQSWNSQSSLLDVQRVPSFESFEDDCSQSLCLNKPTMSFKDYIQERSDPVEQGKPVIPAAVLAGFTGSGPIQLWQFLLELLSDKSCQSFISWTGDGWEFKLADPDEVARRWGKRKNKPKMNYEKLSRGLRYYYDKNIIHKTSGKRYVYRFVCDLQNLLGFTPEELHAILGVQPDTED
Procedure, shortened: as §1

[13] = biological target: T10, SPDEF (Homo sapiens, UniProt O95238 1-335)
T10 sequence: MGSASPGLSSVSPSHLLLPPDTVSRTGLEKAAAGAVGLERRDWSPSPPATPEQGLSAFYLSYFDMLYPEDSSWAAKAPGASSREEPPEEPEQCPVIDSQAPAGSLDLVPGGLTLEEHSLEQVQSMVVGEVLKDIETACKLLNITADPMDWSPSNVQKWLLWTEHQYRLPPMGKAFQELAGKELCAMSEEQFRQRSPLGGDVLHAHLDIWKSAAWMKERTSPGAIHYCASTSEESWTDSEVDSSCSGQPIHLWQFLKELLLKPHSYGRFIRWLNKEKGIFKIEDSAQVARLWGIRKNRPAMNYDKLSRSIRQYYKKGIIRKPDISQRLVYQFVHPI
Procedure, shortened: as §1

[14] = biological target: T11, ETV7 (Homo sapiens, UniProt Q9Y603 1-341)
T11 sequence: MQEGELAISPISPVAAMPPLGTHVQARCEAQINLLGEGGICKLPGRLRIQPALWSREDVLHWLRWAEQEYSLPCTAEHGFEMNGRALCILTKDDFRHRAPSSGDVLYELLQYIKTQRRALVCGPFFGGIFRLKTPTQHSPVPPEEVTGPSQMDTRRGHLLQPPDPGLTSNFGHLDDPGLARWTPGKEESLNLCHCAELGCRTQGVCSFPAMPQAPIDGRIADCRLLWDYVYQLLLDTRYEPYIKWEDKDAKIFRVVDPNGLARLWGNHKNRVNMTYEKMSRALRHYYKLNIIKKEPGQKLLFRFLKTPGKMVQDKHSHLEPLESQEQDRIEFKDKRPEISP
Procedure, shortened: as §1

[15] = biological target: T12, ETV3 (Homo sapiens, UniProt P41162-2 1-143)
T12 sequence: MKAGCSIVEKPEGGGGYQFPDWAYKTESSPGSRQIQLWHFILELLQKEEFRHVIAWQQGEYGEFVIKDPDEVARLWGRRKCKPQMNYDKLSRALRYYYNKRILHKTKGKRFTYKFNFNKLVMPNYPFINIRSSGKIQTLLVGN
Procedure, shortened: as §1

[16] = biological target: ETV6 (Homo sapiens, UniProt P41212 1-452)
Procedure, shortened: as §1

Chain of ELF4 (Q99607 whole entry): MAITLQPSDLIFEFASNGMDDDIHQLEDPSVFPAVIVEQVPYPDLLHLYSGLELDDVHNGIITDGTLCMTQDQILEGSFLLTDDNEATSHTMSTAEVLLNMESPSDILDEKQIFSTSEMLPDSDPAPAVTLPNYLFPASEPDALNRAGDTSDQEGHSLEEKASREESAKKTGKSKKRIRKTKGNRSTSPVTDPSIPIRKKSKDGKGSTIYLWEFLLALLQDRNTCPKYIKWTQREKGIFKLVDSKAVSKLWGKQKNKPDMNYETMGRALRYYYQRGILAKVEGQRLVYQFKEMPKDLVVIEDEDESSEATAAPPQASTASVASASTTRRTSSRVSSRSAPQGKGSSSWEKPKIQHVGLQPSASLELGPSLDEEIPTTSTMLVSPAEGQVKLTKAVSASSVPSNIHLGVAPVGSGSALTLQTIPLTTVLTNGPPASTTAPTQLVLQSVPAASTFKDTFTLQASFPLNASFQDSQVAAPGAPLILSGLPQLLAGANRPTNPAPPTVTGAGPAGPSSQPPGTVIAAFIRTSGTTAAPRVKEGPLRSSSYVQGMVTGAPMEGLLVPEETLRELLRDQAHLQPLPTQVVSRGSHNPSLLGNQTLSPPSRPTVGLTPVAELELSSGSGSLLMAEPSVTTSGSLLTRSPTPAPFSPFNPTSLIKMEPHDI
Chain of SPIB (Q01892 whole entry): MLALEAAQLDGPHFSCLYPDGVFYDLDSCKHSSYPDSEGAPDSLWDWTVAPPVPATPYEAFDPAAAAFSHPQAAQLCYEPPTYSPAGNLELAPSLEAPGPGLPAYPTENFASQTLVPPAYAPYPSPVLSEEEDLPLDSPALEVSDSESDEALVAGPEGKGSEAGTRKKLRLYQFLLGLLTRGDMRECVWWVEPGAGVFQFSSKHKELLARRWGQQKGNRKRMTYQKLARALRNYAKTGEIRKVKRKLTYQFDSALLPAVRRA
Chain of ETV5 (P41161 whole entry): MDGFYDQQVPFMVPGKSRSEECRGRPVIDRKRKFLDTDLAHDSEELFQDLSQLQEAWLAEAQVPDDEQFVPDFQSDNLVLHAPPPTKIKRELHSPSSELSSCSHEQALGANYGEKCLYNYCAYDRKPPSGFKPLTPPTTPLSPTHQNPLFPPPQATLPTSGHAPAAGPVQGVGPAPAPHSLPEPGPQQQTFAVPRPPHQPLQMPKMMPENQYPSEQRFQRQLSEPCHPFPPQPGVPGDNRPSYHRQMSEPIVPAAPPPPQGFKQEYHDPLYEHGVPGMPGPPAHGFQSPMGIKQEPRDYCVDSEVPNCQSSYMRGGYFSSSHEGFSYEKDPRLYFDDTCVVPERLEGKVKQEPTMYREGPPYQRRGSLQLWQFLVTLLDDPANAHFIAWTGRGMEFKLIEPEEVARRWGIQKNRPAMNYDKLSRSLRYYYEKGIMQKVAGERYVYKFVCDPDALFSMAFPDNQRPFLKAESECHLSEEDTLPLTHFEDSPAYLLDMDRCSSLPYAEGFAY
Chain of ETV6 (P41212 whole entry): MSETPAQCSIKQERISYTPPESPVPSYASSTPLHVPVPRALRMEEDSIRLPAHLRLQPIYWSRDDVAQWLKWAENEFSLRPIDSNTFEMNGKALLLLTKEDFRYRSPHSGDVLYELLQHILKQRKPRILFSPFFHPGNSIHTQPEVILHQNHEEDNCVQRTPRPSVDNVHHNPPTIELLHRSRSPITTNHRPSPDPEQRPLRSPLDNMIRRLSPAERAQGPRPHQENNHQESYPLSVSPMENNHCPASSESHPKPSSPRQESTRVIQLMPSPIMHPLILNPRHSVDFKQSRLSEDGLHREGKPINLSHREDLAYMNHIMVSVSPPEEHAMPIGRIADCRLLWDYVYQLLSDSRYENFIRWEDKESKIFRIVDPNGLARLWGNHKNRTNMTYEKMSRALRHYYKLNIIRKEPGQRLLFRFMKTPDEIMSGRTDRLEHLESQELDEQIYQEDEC

With GCCCCG the binding signal [1] was 1.07 fold enrichment (6-mer frequency, TF over GST control), the binding signal [2] was 1.06 fold enrichment (6-mer frequency, TF over GST control) and the binding signal [3] was 1.01 fold enrichment (6-mer frequency, TF over GST control). For the same sequence, the binding signal [4] was 1.16 fold enrichment (6-mer frequency, TF over GST control), the binding signal [5] was 1.02 fold enrichment (6-mer frequency, TF over GST control) and the binding signal [6] was 1.13 fold enrichment (6-mer frequency, TF over GST control). For the same sequence, the binding signal [7] was 1.09 fold enrichment (6-mer frequency, TF over GST control), the binding signal [8] was 1.13 fold enrichment (6-mer frequency, TF over GST control) and the binding signal [9] was 1.08 fold enrichment (6-mer frequency, TF over GST control). For the same sequence, the binding signal [10] was 1 fold enrichment (6-mer frequency, TF over GST control), the binding signal [11] was 1.03 fold enrichment (6-mer frequency, TF over GST control) and the binding signal [12] was 1.02 fold enrichment (6-mer frequency, TF over GST control). For the same sequence, the binding signal [13] was 1.01 fold enrichment (6-mer frequency, TF over GST control), the binding signal [14] was 1.06 fold enrichment (6-mer frequency, TF over GST control) and the binding signal [15] was 1.15 fold enrichment (6-mer frequency, TF over GST control). For the same sequence, the binding signal [16] was 1.09 fold enrichment (6-mer frequency, TF over GST control).

Source: paper PMC7862700, “An all-to-all approach to the identification of sequence-specific readers for epigenetic DNA modifications on cytosine”
